Laboratory results reported in PubChem BioAssay AID602393 (Broad Institute, 2012).
Among all 350,000 compounds or so, about 7,000 (2%) were called active. The entries come from a sample that favours actives as a whole. A number with no mark means an inactive call. Cut-off read from the data, not from the text of the source: active = activation above about 40%; inconclusive = no clear call, values can overlap the other calls; inactive = below that.

test: Bmi1 luciferase reporter increase in mESCs, primary screen, esBAF inhibitor project, mouse ES cells, Bmi1 luciferase knock-in, single point (AID 602393); conditions: 24 h, at 12.5 µM, hits give high values, 100% = twice the neutral-well signal;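 note: 0% = median of the plate's neutral control wells and 100% = double that signal; a rise in the Bmi1 reporter signal indicates esBAF inhibition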

SMILES | reporter increase
Cc1ccnc(NC(=O)CNC(=O)c2ccccc2)c1 | 20.5%
CCCNC(=O)Nc1ccc2c(c1)C(=O)N(C)C[C@@H](OC)[C@H](C)CN(C(=O)C1CCCCC1)[C@H](C)CO2 | 5.09%
O=C(O)C[C@@H]1C[C@@H]2c3cc(NC(=O)Nc4ccccc4)ccc3O[C@@H]2[C@H](CO)O1 | 2.21%
O=C1c2ccccc2C(=O)N1CCOc1ccc(F)cc1 | 60.3% (active)
Cc1cccc(-c2nc3ccc(C(=O)NCCN4CCN(C)CC4)cc3nc2-c2cccc(C)c2)c1 | -7.08%
C[C@@H]1CN([C@@H](C)CO)C(=O)c2cc(C#CCc3ccccc3)cnc2O[C@@H]1CN(C)C(=O)C1CCOCC1 | -0.454%
COc1ccc2oc(=O)cc(-c3cc4ccccc4o3)c2c1 | -2.86%
COCC1CCCN(C(=O)c2ccc3oc(C(C)C)nc3c2)C1 (configuration not stated) | 21.9%
CNC[C@H]1OCCCC[C@@H](C)Oc2ccc(NC(=O)Cc3ccccc3)cc2C(=O)N([C@H](C)CO)C[C@@H]1C | -1.06%
CCOC(=O)c1[nH]c2c(c1C)C(=O)CC(c1ccc(N(C)C)cc1)C2 (configuration not stated) | 51.2% (active)
COc1cccc(C2CC(c3ccccc3)=NN2S(=O)(=O)c2ccccc2)c1OC (configuration not stated) | -2.12%
O=C(C[C@@H]1CC[C@H]2[C@@H](COC[C@H](O)CN2S(=O)(=O)c2ccc(F)cc2)O1)N[C@H]1CCN(Cc2ccccc2)C1 | 5.45%
CC(OC(=O)CN1C(=O)COc2ccccc21)C(=O)NCc1ccc(F)cc1 (configuration not stated) | -4.32%
COc1ccccc1/C=C/C(=O)NC(=S)N1CCOCC1 | 44.4% (active)
O=C(NCCCn1ccnc1)c1cc(Br)c(Br)s1 | -10.5%
C[C@@H]1CN([C@@H](C)CO)S(=O)(=O)c2ccc(C#C[C@@H](C)O)cc2O[C@@H]1CN(C)C(=O)Cc1ccccn1 | 1.02%
C[C@@H]1CN([C@@H](C)CO)C(=O)CCCn2cc(nn2)CO[C@@H]1CN(C)C(=O)c1ccncc1 | -3.8%
CCCNC(=O)[C@H]1[C@H](CO)[C@H]2Cn3c(ccc(C4=CCCC4)c3=O)[C@H]2N1C(=O)CC1CC1 | -1.14%
O=C(Cn1nnc(-c2ccccc2)n1)NC(=O)NC1CCCC1 | -2.48%
C[C@H]1CN([C@@H](C)CO)C(=O)c2cccc(NS(=O)(=O)c3cccs3)c2O[C@H]1CN(C)C(=O)Nc1ccccc1 | -1.97%
COc1cc(OC)cc(-c2cc3ccc(F)cc3cn2)c1 | 58.7% (active)
COc1ccc(CN(C)C[C@H]2OCCCC[C@H](C)Oc3ccc(NC(=O)NC4CCCCC4)cc3C(=O)N([C@@H](C)CO)C[C@@H]2C)cc1 | 2.7%
